The results in this text go back to PubChem BioAssay (EPA / NIEHS).

Read-out in experiment [1]: C-C motif chemokine 2 (Homo sapiens) (UniProt P13500)
Put plainly: BSK_KF3CT_MCP1: BioMAP Diversity Plus: KF3CT Assay for Monocyte Chemoattractant Protein 1 (MCP1/CCL2) Biomarker Activity (AID 2283073). Particulars: primary human keratinocytes with fibroblasts; actives raise or lower the signal. A digest of the protocol: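 Biomarker MCP-1 is measured by ELISA in primary human keratinocytes co-cultured with foreskin fibroblasts, 24 h after chemical treatment; DMSO serves as the negative control and activity baseline.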

Read-out in experiment [2]: Matrix Metallopeptidase 9 (MMP9), MMP9 (gene 4318)
Briefly: BSK_KF3CT_MMP9: BioMAP Diversity Plus: KF3CT Assay for Matrix Metallopeptidase 9 (MMP9) Biomarker Activity (AID 2283074).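 On AC50: MMP9 protein level quantified by ELISA in the co-culture.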 The settings on record: primary human keratinocytes with fibroblasts; actives raise or lower the signal. The gist of the method:
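Human keratinocyte and foreskin fibroblast co-culture exposed to chemicals for 24 h; MMP9 biomarker measured by ELISA, bidirectional fitting relative to DMSO; cytotoxicity tracked by SRB total protein staining in parallel cultures.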

Read-out in experiment [3]: urokinase plasminogen activator (uPA), PLAU (gene 5328)
Put plainly: BSK_KF3CT_uPA: BioMAP Diversity Plus: KF3CT Assay for urokinase plasminogen activator (uPA) Biomarker Activity (AID 2283075). Particulars: primary human keratinocytes with fibroblasts; actives raise or lower the signal. The gist of the method:
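Primary human keratinocyte/foreskin fibroblast co-culture exposed to chemical; uPA measured by ELISA at 24 h. Bidirectional fit versus DMSO, with parallel SRB total-protein staining for cytotoxicity.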

Read-out in experiment [4]: CD40, CD40 (gene 958)
Briefly: BSK_LPS_CD40: BioMAP Diversity Plus: LPS Assay for CD40 Biomarker Activity (AID 2283076). The settings on record: primary human HUVEC with PBMC; actives raise or lower the signal. The gist of the method:
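Using a multiplexed primary human co-culture (umbilical vein endothelium plus PBMC), CD40 was read by ELISA 24 h after dosing, with cytotoxicity tracked by sulforhodamine B staining of parallel cultures and activity fitted bidirectionally versus DMSO.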

Read-out in experiment [5]: E-selectin (Homo sapiens) (UniProt P16581)
Put plainly: BSK_LPS_Eselectin: BioMAP Diversity Plus: LPS Assay for Eselectin Biomarker Activity (AID 2283077). The settings on record: primary human HUVEC with PBMC; actives raise or lower the signal. The gist of the method: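 Dose chemical onto LPS-driven HUVEC/PBMC co-culture; after 24 h, run ELISA for E-selectin; fit up- and down-going responses relative to DMSO control.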

Read-out in experiment [6]: Interleukin-8 (IL8), CXCL8 (gene 3576)
Briefly: BSK_LPS_IL8: BioMAP Diversity Plus: LPS Assay for Interleukin-8 (IL8) Biomarker Activity (AID 2283078). Particulars: primary human HUVEC with PBMC; actives raise or lower the signal. The gist of the method:
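In this LPS system, chemical-treated human umbilical vein endothelium/PBMC co-cultures were harvested at 24 h for IL-8 ELISA.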

Experiment [7] is described as follows: BSK_LPS_SRB: Viability Assessment in the BioMAP Diversity Plus: LPS Assay (AID 2283079).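 Further: total protein by sulforhodamine B absorbance as a cytotoxicity measure; measured one day after compound addition; fitted in both directions against DMSO so loss or gain of signal counts.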 Particulars: primary human HUVEC with PBMC. The gist of the method:
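Cytotoxicity endpoint in human endothelial–PBMC co-culture: 24 h exposure, then SRB (0.1%) staining, 560 nm read.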

Read-out in experiment [8]: Interleukin-1 alpha (IL1a), IL1A (gene 3552)
Briefly: BSK_LPS_IL1a: BioMAP Diversity Plus: LPS Assay for Interleukin-1 alpha (IL1a) Biomarker Activity (AID 2283080). The settings on record: primary human HUVEC with PBMC; actives raise or lower the signal. A digest of the protocol: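 Primary human HUVEC and PBMC co-culture stimulated with LPS is dosed and harvested at 24 h. Both increases and decreases in ELISA-measured IL-1a are scored relative to DMSO.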

Read-out in experiment [9]: Monocyte Chemoattractant Protein-1 (MCP1), CCL2 (gene 6347)
Briefly: BSK_LPS_MCP1: BioMAP Diversity Plus: LPS Assay for Monocyte Chemoattractant Protein-1 (MCP1) Biomarker Activity (AID 2283081).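 On AC50: secreted MCP-1 protein quantified by ELISA in culture supernatant.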 Particulars: primary human HUVEC with PBMC; actives raise or lower the signal. The gist of the method:
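Values derive from bidirectional fitting against DMSO of ELISA-measured MCP-1 in a human primary endothelial and mononuclear cell co-culture, 24 h after chemical addition under LPS activation.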

Experiment [10] can be described thus: BSK_LPS_PGE2: BioMAP Diversity Plus: LPS Assay for Prostaglandin E2 (PGE2) Biomarker Activity (AID 2283082).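 On AC50: secreted prostaglandin E2 measured by ELISA in LPS-stimulated co-culture.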 Particulars: primary human HUVEC with PBMC; actives raise or lower the signal. A digest of the protocol: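 LPS-activated HUVEC/PBMC co-culture; cmpd dosed, 24 h; PGE2 by ELISA; bidirectional fit vs DMSO; SRB (0.1%, TCA-fixed, 560 nm) in parallel plates for overt cytotox.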

Read-out in experiment [11]: Macrophage colony-stimulating factor (MCSF), CSF1 (gene 1435)
Briefly: BSK_LPS_MCSF: BioMAP Diversity Plus: LPS Assay for Macrophage colony-stimulating factor (MCSF) Biomarker Activity (AID 2283083). Particulars: primary human HUVEC with PBMC; actives raise or lower the signal. A digest of the protocol:
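Bidirectional fit versus DMSO of ELISA-measured M-CSF in co-cultured human umbilical vein endothelial cells and PBMC, sampled 24 h after dosing.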

Read-out in experiment [12]: Tissue Factor, F3 (gene 2152)
Put plainly: BSK_LPS_TissueFactor: BioMAP Diversity Plus: LPS Assay for Tissue Factor Biomarker Activity (AID 2283084). The settings on record: primary human HUVEC with PBMC; actives raise or lower the signal. A digest of the protocol: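 Read-out: CD142 ELISA, 24 h. System: LPS-driven human endothelial/PBMC co-culture. Analysis: up- or down-signal fitted against DMSO.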

Read-out in experiment [13]: Tumor necrosis factor (Homo sapiens) (UniProt P01375)
Put plainly: BSK_LPS_TNFa: BioMAP Diversity Plus: LPS Assay for Tumour Necrosis Factor alpha (TNFa) Biomarker Activity (AID 2283085). The settings on record: primary human HUVEC with PBMC; actives raise or lower the signal. The gist of the method: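 Read-out is ELISA of TNFa in primary human endothelial cell–PBMC co-cultures at 24 h after compound. Activity in either direction was fitted against DMSO.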

Read-out in experiment [14]: Vascular cell adhesion molecule 1 (VCAM1), VCAM1 (gene 7412)
Briefly: BSK_LPS_VCAM1: BioMAP Diversity Plus: LPS Assay for Vascular cell adhesion molecule 1 (VCAM1) Biomarker Activity (AID 2283086). Particulars: primary human HUVEC with PBMC; actives raise or lower the signal. A digest of the protocol:
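HUVEC + PBMC co-culture, LPS system; compound 24 h; VCAM-1 by ELISA; bidirectional fit vs DMSO control; parallel SRB (0.1%, TCA-fixed, 560 nm) for cytotoxicity.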

Read-out in a further experiment: CD38, CD38 (gene 952)
Briefly: BSK_SAg_CD38: BioMAP Diversity Plus: SAg Assay for CD38 Biomarker Activity (AID 2283087). Particulars: primary human HUVEC with PBMC; actives raise or lower the signal. A digest of the protocol:
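Human HUVEC plus PBMC co-culture stimulated with superantigen; CD38 measured by ELISA 24 h after chemical dosing. Fluorescence read-out, bidirectional fit against DMSO; cytotoxicity tracked in parallel by SRB and Alamar Blue.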

Read-out in experiment [15]: CD40, CD40 (gene 958)
Briefly: BSK_SAg_CD40: BioMAP Diversity Plus: SAg Assay for CD40 Biomarker Activity (AID 2283088). Particulars: primary human HUVEC with PBMC; actives raise or lower the signal. A digest of the protocol:
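Endpoint derived by fitting increases or decreases versus DMSO controls. CD40 is detected by fluorescence ELISA in a human vascular co-culture of endothelium and PBMC at 24 h.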

Read-out in another experiment: CD69, CD69 (gene 969)
Briefly: BSK_SAg_CD69: BioMAP Diversity Plus: SAg Assay for CD69 Biomarker Activity (AID 2283089).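 On AC50: cell surface CD69 protein quantified by ELISA with fluorescence detection.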 Particulars: primary human HUVEC with PBMC; actives raise or lower the signal. A digest of the protocol:
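Values derive from bidirectional fitting relative to DMSO vehicle. Cells: umbilical vein endothelium plus peripheral blood mononuclear cells, treated 24 h before fluorescent ELISA for CD69.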

Read-out in experiment [16]: Monocyte Chemoattractant Protein-1 (MCP1), CCL2 (gene 6347)
Briefly: BSK_SAg_MCP1: BioMAP Diversity Plus: SAg Assay for Monocyte Chemoattractant Protein-1 (MCP1) Biomarker Activity (AID 2283090). Particulars: primary human HUVEC with PBMC; actives raise or lower the signal. A digest of the protocol:
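MCP-1 levels in the endothelial–PBMC SAg co-culture were quantified by ELISA at 24 h post-dosing; both increases and decreases versus DMSO scored. Cytotoxicity monitored by SRB total protein in parallel cultures.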

Read-out in experiment [17]: E-selectin (Homo sapiens) (UniProt P16581)
Briefly: BSK_SAg_Eselectin: BioMAP Diversity Plus: SAg Assay for Eselectin Biomarker Activity (AID 2283091). The settings on record: primary human HUVEC with PBMC; actives raise or lower the signal. A digest of the protocol:
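Endpoint values derive from bidirectional fitting relative to DMSO, using ELISA-measured E-selectin in a human vascular co-culture (umbilical vein endothelium plus PBMC) sampled 24 h after dosing.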

Read-out in experiment [18]: Monokine induced gamma interferon (MIG), CXCL9 (gene 4283)
Put plainly: BSK_SAg_MIG: BioMAP Diversity Plus: SAg Assay for Monokine induced gamma interferon (MIG) Biomarker Activity (AID 2283092). Particulars: primary human HUVEC with PBMC; actives raise or lower the signal. A digest of the protocol: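 Values reflect bidirectional fitting of ELISA-measured MIG against DMSO vehicle, taken 24 h after dosing of a co-culture of human umbilical vein endothelial cells and peripheral blood mononuclear cells.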

SMILES strings stand for the structures. Values joined by “and” are separate entries in the source; they are usually repeats but may differ in a detail not shown here. Equal values may be shown once. Some compounds were tested as several samples or in several runs, with calls that do not always agree. Active and inactive are the calls of the source. How the source made its calls: active means hit-call score of the fitted dose curve at least 0.9, where 1 is the maximum; inactive means score below 0.9.

Tumor necrosis factor (Homo sapiens), sequence (P01375 whole entry, looked up): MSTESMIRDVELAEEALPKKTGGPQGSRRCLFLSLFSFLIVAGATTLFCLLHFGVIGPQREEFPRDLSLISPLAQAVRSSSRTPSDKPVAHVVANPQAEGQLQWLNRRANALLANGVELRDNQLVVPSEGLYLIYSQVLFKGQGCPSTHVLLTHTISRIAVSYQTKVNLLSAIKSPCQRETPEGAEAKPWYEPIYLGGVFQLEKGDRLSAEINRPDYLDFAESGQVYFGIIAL
E-selectin (Homo sapiens), sequence (P16581 whole entry, looked up): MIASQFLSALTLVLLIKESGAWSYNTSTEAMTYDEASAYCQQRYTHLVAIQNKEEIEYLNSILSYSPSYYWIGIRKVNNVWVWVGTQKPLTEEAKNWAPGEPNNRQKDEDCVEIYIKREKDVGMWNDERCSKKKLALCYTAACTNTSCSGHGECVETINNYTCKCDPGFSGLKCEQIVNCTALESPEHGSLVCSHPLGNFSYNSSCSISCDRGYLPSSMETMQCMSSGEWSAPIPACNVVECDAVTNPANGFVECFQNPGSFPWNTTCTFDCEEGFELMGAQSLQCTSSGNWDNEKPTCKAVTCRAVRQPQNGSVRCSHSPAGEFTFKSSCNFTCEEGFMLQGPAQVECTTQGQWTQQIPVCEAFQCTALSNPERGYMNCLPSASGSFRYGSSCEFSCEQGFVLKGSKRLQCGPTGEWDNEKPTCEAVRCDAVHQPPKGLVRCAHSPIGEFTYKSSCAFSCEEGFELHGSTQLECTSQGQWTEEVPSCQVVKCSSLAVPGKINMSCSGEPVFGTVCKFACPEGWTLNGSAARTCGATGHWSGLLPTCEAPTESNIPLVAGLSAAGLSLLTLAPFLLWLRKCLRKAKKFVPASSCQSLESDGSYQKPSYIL

In the case of `CN(Cc1cnc2nc(N)nc(N)c2n1)c1ccc(C(=O)N[C@@H](CCC(=O)O)C(=O)O)cc1`, the outcome in experiment [1] is “inactive”; in experiment [2], “inactive”; in [3], “inactive”; with CD40, CD40 (gene 958) [4] it was “inactive”; in experiment [5], “inactive”; in [6] it was “inactive”. Further, the outcome in experiment [7], in experiment [8], in experiment [9], in experiment [10], in experiment [11] and in experiment [12] was inactive. Moreover, the outcome is “inactive” in experiment [13]; “inactive” in experiment [14]; “inactive” in the experiment with CD38, CD38 (gene 952); “inactive” with CD40, CD40 (gene 958) [15]; “inactive” with CD69, CD69 (gene 969); “inactive” in experiment [16]. The outcome in experiment [17] and in experiment [18] was inactive. In addition, the AC50 in experiment [3] is 4.77 µM (active); in experiment [9], 100 nM (active).
In the case of `O=C(O)C(F)(F)OC(F)(F)C(F)(F)OC(F)(F)C(F)(F)OC(F)(F)C(F)(F)C(F)(F)C(F)(F)F`, the AC50 in experiment [1] is 8.05 µM (active) and 8.01 µM (active); in experiment [2] it was 8.13 µM (active) and 8.24 µM (active); in experiment [3] it was 14.5 µM (active) and 15.7 µM (active); with CD40, CD40 (gene 958) [4], 30 µM (active) and 36.5 µM (active); in experiment [5] it was 54.1 µM (active) and 50.8 µM (active); in experiment [6], 47.5 µM (active) and 26 µM (active). For the same molecule, the AC50 was 54.4 µM (active) and 50.9 µM (active) in experiment [7]; 44.4 µM (active) and 40.1 µM (active) in experiment [8]; 52.4 µM (active) and 46.7 µM (active) in experiment [9]; 37.8 µM (active) and 25.8 µM (active) in experiment [10]; 55.1 µM (active) and 44.7 µM (active) in experiment [11]; 54.8 µM (active) and 30 µM (active) in [12]. Also, the concentration at half-maximal activity (AC50) in [13] is 50 µM (active) and 46.4 µM (active); in experiment [14], 45.6 µM (active) and 48.4 µM (active); with CD38, CD38 (gene 952), 45.5 µM (active) and 47.5 µM (active); with CD40, CD40 (gene 958) [15], 43.7 µM (active) and 45.3 µM (active); with CD69, CD69 (gene 969) it was 42.8 µM (active) and 32 µM (active); in experiment [16], 48.8 µM (active) and 47.2 µM (active). Further, in experiment [17], the half-maximal activity concentration (AC50) was 45.4 µM (active) and 49.9 µM (active).
On to `CCCCCCCCCCCCOS(=O)(=O)O`, for which the half-maximal activity concentration (AC50) in experiment [1] was 20 µM (active); in [2], 30.9 µM (active); in [3] it was 31.1 µM (active). In addition, the outcome with CD40, CD40 (gene 958) [4] was “inactive”; in experiment [5] it was “inactive”; in [6], “inactive”; in experiment [8], “inactive”; in [9], “inactive”; in experiment [10] it was “inactive”. Also, the outcome in experiment [11] is “inactive”; in [13], “inactive”; in [14] it was “inactive”; with CD38, CD38 (gene 952), “inactive”; with CD40, CD40 (gene 958) [15], “inactive”; with CD69, CD69 (gene 969), “inactive”. In addition, the outcome in [16] and in experiment [17] was inactive.

As usually defined, the AC50 is the concentration at which the activity in the assay is half-maximal.
